HCMV antiviral: human cytomegalovirus inhibition. HFF cells, HCMV-luciferase reporter, 72 h; active compounds read low. AID 1259415. activity change, negative = inhibition, % at 57.5 µM. hit rate 4.5% among 410,000; in the data active = activity change below about -60%; inconclusive = no clear call, values can overlap the other calls; inactive = above about -39%
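Human foreskin fibroblasts infected with luciferase-reporter HCMV at MOI 1 PFU/cell, compounds at two doses. Luciferase measured 72 h post infection; normalized to buffer-only basal and Salinomycin (10uM) controls.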
FMDV antiviral: foot and mouth disease virus antiviral activity; FMDV antiviral cell-based qHTS; Potency, µM (highest dose often 57.9 µM), for the others: top-dose activity change, negative = inhibition, most hits filed as inhibitors; hit rate 1.2% among 410,000; AID 1159524; calls by dose curve; tested in HEK293T cells; also: read-out not given here; potency is read from the fitted curve at half-maximal effect; nearly all actives have a fitted effect of over 45% in size
AmpC detergent: blocks E. coli AmpC beta-lactamase in detergent assay; AmpC hydrolysis of nitrocefin, absorbance 480 nm, 0.01% Triton; P00811; hit rate 0.041% among 370,000; Potency, µM (titrated, usually from 114 µM), without a hit: at the top dose activity change, negative = inhibition, most hits filed as inhibitors;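 also: potency is read from the fitted curve at half-maximal effect; 0% = no-compound wells and -100% = no-enzyme wells; nearly all actives have a fitted effect of over 25% in size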
Target sequence (P00811 whole entry, looked up): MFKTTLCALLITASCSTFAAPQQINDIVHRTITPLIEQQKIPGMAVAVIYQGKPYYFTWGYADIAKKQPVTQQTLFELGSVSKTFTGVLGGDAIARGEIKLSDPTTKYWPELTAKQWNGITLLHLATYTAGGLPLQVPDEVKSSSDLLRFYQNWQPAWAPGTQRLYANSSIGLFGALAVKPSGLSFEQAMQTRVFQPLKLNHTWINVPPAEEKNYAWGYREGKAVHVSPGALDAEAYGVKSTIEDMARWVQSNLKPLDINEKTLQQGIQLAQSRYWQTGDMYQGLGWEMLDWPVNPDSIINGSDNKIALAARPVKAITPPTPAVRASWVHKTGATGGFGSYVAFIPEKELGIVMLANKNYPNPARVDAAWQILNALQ
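AmpC (5.3 nM in the dispensed reagent) in 20 mM phosphate pH 7.0 with 0.01% (detergent screen) or 0.0001% Triton X-100 was preincubated with compounds for 15 min at room temperature. Nitrocefin was then added from an 800 uM solution, and hydrolysis was followed at 480 nm.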
HCV inhibitor: HCV inhibition; Huh7.5.1 HCVcc-Cre infection, luciferase reporter, 44 h; Potency, µM (highest dose often 41.8 µM), for inactives: at the top dose activity change, negative = inhibition, usual class: inhibitors; hit rate 3.4% among 340,000; AID 651820; also: potency is read from the fitted curve at half-maximal effect
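Reporter virus HCVcc-Cre (~0.5 moi) infects cells exposed to compound; seeding density 1,000 cells/well with 4 h settling beforehand. Luminescence, 15 sec read, taken 44 h post-infection following a 15 min RT substrate incubation.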
AmpC no deterg: blocks E. coli AmpC beta-lactamase in detergent-free assay. P00811. AmpC nitrocefin hydrolysis, absorbance 480 nm, 0.0001% Triton. Potency, µM (doses to about 57.1 µM), for the others: at the highest dose activity change, negative = inhibition, hits mostly inhibitors. hit rate 0.52% among 330,000;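 also: potency is read from the fitted curve at half-maximal effect; plate controls were no compound for no effect and no enzyme for full effect; nearly all actives have a fitted effect of over 20% in size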
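20 mM phosphate pH 7.0 + 0.01% (detergent screen) or 0.0001% Triton X-100; 5.3 nM AmpC reagent; cpd preinc 15 min RT; nitrocefin (800 uM stock) to start; A480 q20 s × 4 min; Activity was normalised to no-enzyme and no-compound control wells.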
Starred values were filed as active, the others as inactive; ! = not active in a repeat; [ ] = another dose, or the depositor's remark. An excerpt weighted towards active compounds, which were near 7.3% of everything screened. Unless noted, calls follow the shape of the dose curve; as a rule, active = well fitted curve in the direction sought with a large enough effect; inconclusive = small, poorly fitted or top-dose-only effect, or another doubt; inactive = no such curve, though single readings can be large; an effect the other way counts as inactive or inconclusive. Unless noted, % is scaled to controls: 0 for no effect and ±100 for the full control effect.

Results for CCn1c(O)c(N=NC(=O)CNC(=O)Cc2ccccc2)c2ccccc21 ?
HCMV antiviral: -1; FMDV antiviral: -2%; AmpC detergent: -11%; HCV inhibitor: -15%; AmpC no deterg: 9%

What do the screens show for `O=S1(=O)C[C@@H](N2CCC[C@@H]2CO)[C@H](COCc2ccccc2)N1`?
HCMV antiviral: -7; FMDV antiviral: -7%

Results for NC(=O)NC[C@@H]1CC[C@@H](Cc2ccc(-c3ccccc3)cc2)O1 ?
FMDV antiviral: 11%; HCV inhibitor: -29%; AmpC no deterg: 105%

How did CCOc1ccc(/C=C/c2nc3ccccc3n2S(=O)(=O)c2cccc(Cl)c2)cc1 do in these assays?
HCMV antiviral: -80*; FMDV antiviral: -16%; AmpC detergent: -7%

Results for O=C(Cc1ccccc1)Nc1c[nH]c(=O)[nH]c1=O ?
HCMV antiviral: inconclusive; FMDV antiviral: -4%; AmpC detergent: 7%; HCV inhibitor: 0%; AmpC no deterg: 0%

How did CCCCCN(C(=O)CCC(=O)OCC(=O)N1CCCCC1)c1c(N)n(CCCC)c(=O)[nH]c1=O do in these assays?
HCMV antiviral: inconclusive; FMDV antiviral: -13%; AmpC detergent: 5%; AmpC no deterg: 53%

How did c1ccc(CC2CCN(c3ncnc4sccc34)CC2)cc1 do in these assays?
HCMV antiviral: -85*; FMDV antiviral: inconclusive; AmpC detergent: 3%; HCV inhibitor: 4µM*; AmpC no deterg: -26%

Results for COc1ccc(Cn2nnnc2C(C(C)C)N2CCN(c3ccccc3OC)CC2)cc1 (stereo not drawn) ?
HCMV antiviral: -27; FMDV antiviral: 25µM*; AmpC detergent: -3%; HCV inhibitor: inconclusive; AmpC no deterg: 38%

Results for O=C(NCC1CCCO1)c1cccc2c1C(=O)c1ccc(N3CCC(Cc4ccccc4)CC3)cc1S2(=O)=O (stereo not drawn) ?
FMDV antiviral: 13µM*; HCV inhibitor: inconclusive; AmpC no deterg: 113%

What do the screens show for `Cc1ccccc1C[n+]1cccc2ccccc21`?
HCMV antiviral: -39; FMDV antiviral: -13%; AmpC detergent: -5%; HCV inhibitor: 7%; AmpC no deterg: -9%

What do the screens show for `O=c1oc2ccc(Br)cc2cc1S(=O)(=O)c1ccc(F)cc1`?
FMDV antiviral: 28µM*; AmpC detergent: -11%; HCV inhibitor: inconclusive; AmpC no deterg: -16%

Results for C=C(C)C1CC=C(C)/C(=N/NC(=O)c2ccccc2[N+](=O)[O-])C1 (stereo not drawn) ?
HCMV antiviral: -18; FMDV antiviral: -9%; AmpC detergent: 5%; HCV inhibitor: -25%; AmpC no deterg: 16µM*

What do the screens show for `CCc1ccc(CN(C)C(=O)c2ccc3c(=O)n4c(nc3c2)CCC4)cc1`?
HCMV antiviral: -34; FMDV antiviral: -2%; AmpC detergent: 4%; HCV inhibitor: 10%; AmpC no deterg: 72%

Results for COC(=O)C1=C(C(=O)OC)[C@]2([C@H]3CCCCN[C@@H](Cc4ccccc4)C(=O)N3Cc3ccccc3)C=C[C@H]1O2 ?
HCMV antiviral: -70*; FMDV antiviral: inconclusive; HCV inhibitor: 11µM*; AmpC no deterg: 1%

What do the screens show for `CCc1cc(C(=O)OCC(=O)NCCc2ccccc2)sc1C`?
HCMV antiviral: -85*; FMDV antiviral: -14%

Results for COCC(C)n1c(C)cc(C(=O)COC(=O)c2cnc(Cl)c(Cl)c2)c1C (stereo not drawn) ?
HCMV antiviral: -23; FMDV antiviral: -22%; HCV inhibitor: inconclusive; AmpC no deterg: 84%

How did C#C[C@]1(O)CC[C@H]2[C@@H]3CCc4cc(OC)ccc4[C@H]3CC[C@@]21C do in these assays?
HCMV antiviral: 38; FMDV antiviral: -19%; AmpC detergent: 0%; HCV inhibitor: 2%[8.37 µM]; AmpC no deterg: -16%

Results for O=C1Nc2ccccc2C1Cc1ccc(Br)cc1 (stereo not drawn) ?
HCMV antiviral: -29; FMDV antiviral: -8%; AmpC detergent: 7%

How did CC(C)(C)OC(=O)N1CCC(c2c(C(=O)NCc3ccco3)cnn2-c2ccccc2)CC1 do in these assays?
HCMV antiviral: inconclusive; FMDV antiviral: 4%; AmpC detergent: 3%

Screens as filed in PubChem.
